NPC1 promoter act: qHTS Assay for NPC1 Promoter Activators; AID 485313, 2010; Potency, µM (series often up to 9.22 µM), usual class: activators; actives 2.4% (n = 320,000); Huh7 NPC1 promoter luciferase reporter, 24 h; further: nearly all actives have a fitted effect of over 60% in size
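Readout is luciferase luminescence, reflecting NPC1 promoter activation in stably transfected Huh7 cells after 24 h compound exposure at 37 °C in reduced-serum medium with 10% FBS.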
FLuc modulator: qHTS profiling assay for firefly luciferase inhibitor/activator using purifed enzyme and Km concentrations of substrates (counterscreen for miR-21 project). Luciferin 4-monooxygenase (Photinus pyralis), P08659. purified FLuc, Km substrates, luminescence inhibition. Potency, µM (doses to about 57.5 µM), usual class: inhibitors. actives 6.9% (n = 360,000). AID 588342, 2011; further: nearly all actives have a fitted effect of over 55% in size
Target sequence (P08659 whole entry, looked up): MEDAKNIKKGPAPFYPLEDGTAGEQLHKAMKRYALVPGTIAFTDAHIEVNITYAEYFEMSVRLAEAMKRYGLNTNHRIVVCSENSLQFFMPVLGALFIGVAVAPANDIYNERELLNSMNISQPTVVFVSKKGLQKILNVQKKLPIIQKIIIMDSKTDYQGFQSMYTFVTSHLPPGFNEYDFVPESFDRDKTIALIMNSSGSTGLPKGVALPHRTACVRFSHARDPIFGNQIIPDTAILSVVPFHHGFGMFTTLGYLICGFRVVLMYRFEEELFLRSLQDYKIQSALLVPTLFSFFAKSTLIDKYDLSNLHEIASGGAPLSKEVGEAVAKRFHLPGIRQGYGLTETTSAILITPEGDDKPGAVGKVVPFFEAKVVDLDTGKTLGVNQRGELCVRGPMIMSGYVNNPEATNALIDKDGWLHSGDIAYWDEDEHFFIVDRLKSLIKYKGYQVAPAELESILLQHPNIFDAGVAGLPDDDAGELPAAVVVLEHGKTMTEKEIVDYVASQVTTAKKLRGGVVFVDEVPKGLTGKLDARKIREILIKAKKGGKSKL
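Purified P. pyralis luciferase, 10 nM final, with Km-level 10 uM D-luciferin and 10 uM ATP in 50 mM Tris acetate pH 7.5, 10 mM Mg acetate, 0.01% Tween-20, 0.05% BSA; 6-point qHTS titration about 60 µM downward; luminescence read.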
Luc counter: Counterscreen for Luciferase (Kinase-Glo TM) Inhibition; Luciferin 4-monooxygenase (Photuris pensylvanica), Q27757; Kinase-Glo luciferase, ATP luminescence, 8 min; Potency, µM (highest dose often 38.3 µM), most hits filed as inhibitors; actives 0.28% (n = 200,000); AID 1379, 2008; further: nearly all actives have a fitted effect of over 60% in size
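Luminescence was the read-out, taken after 8-minute incubation at ambient temperature. Luciferase turned over luciferin with 10 uM ATP in imidazole pH 7.2 buffer containing KCl, MgCl2, Tween 20 and BSA.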
SMN2 splice up: qHTS Assay for Enhancers of SMN2 Splice Variant Expression | HEK293 SMN2-luciferase splicing reporter, luminescence, 30-36 h | Potency, µM (top dose mostly 46.1 µM), actives largely listed as activators | actives 2.8% (n = 210,000); further: nearly all actives have a fitted effect of over 55% in size
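qHTS luciferase splicing reporter: luminescence rises when SMN2 exon 7 is included in transfected HEK293 cells. Compound exposure lasted 30-36 h at 37C, with 4.5 mM final sodium butyrate as control, followed by a ONE-Glo read.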
Rab9 prom act: qHTS Assay for Rab9 Promoter Activators; Huh7 Rab9 promoter-luciferase reporter, luminescence, 24 h; Potency, µM (top dose mostly 9.22 µM), most hits filed as activators; actives 2.8% (n = 320,000); AID 485297, 2010; further: nearly all actives have a fitted effect of over 60% in size
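Luciferase signal after 10 min detection reagent at ambient indicates Rab9 promoter upregulation; stably transfected Huh7 cells were treated 24 h with compound in DMSO at 37 °C, 5% CO2.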
ELG1 genotox: qHTS screen for small molecules that induce genotoxicity in human embryonic kidney (HEK293T) cells expressing luciferase-tagged ELG1; Potency, µM (top dose mostly 46 µM), usual class: activators; AID 504466, 2011; actives 1.3% (n = 330,000); HEK293T ELG1-luciferase reporter, luminescence, 16 h; further: nearly all actives have a fitted effect of over 60% in size
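HEK293T cells expressing luciferase-tagged ELG1 were treated with compound or DMSO for 16 hr at 37°C. Luciferase activity was then read after 30 min with ONE-Glo at room temperature; rising signal flags genetic stress.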
Each line names hits and unclear results; the compound was inactive in the other large screens. Only some compounds are listed: those with a hit (about 7.5% of all), similar ones and a draw of the others. The call rests on the fitted dose curve; in most records, active means well fitted curve in the direction sought with a large enough effect; inconclusive means small, poorly fitted or top-dose-only effect, or another doubt; inactive means no such curve, though single readings can be large; an effect the other way counts as inactive or inconclusive.

Cc1ccc(C)c(OCC(=O)N/N=C\c2cccn2C)c1	none
Clc1ccccc1-c1nnc2sc(-c3ccc4c(c3)OCO4)nn12	FLuc modulator inconclusive, SMN2 splice up inconclusive, ELG1 genotox inconclusive
O=C(C(=O)N1CCN(Cc2ccc3c(c2)OCO3)CC1)c1c[nH]c2ccccc12	none (no result: Luc counter, SMN2 splice up)
Cc1cc(C)cc(NC(=O)c2ccc(CNc3c(N4CCCC4)c(=O)c3=O)cc2)c1	FLuc modulator inconclusive (no result: Luc counter, SMN2 splice up)
S=C(NCc1ccco1)NCC(c1ccco1)N1CCCCC1 (stereo not given)	none (no result: Luc counter, SMN2 splice up)
N#C/C(=C\c1cccc(O)c1)c1nc2ccccc2o1	FLuc modulator 8.5µM (no result: Luc counter, SMN2 splice up)
COc1ccc(-c2cc3ccccc3oc2=O)cc1NC(=O)c1ccc([N+](=O)[O-])o1	Rab9 prom act 3.5µM
Nc1nccc(-c2cccs2)n1	none
CC1CCc2c(sc3ncn(CC(=O)N=Nc4c(O)[nH]c5ccccc45)c(=O)c23)C1 (stereo not given)	none (no result: Luc counter, SMN2 splice up)
COc1ccc(C(=O)N/N=C/c2sc(=O)n(Cc3cccc(C(=O)O)c3)c2Cl)cc1	FLuc modulator 26.9µM (no result: Luc counter, SMN2 splice up)
CCOC(=O)c1cnc(SC)nc1N	none
O=S(=O)(Nc1ccc(-c2nc3cccnc3s2)cc1)c1ccc(Cl)s1	NPC1 promoter act inconclusive, FLuc modulator 19µM, SMN2 splice up 13µM, Rab9 prom act inconclusive, ELG1 genotox 8.2µM
CC(=O)c1ccc(NS(=O)(=O)c2ccc(N/C=C/C(=O)c3ccc(F)cc3)cc2)cc1	FLuc modulator inconclusive (no result: Luc counter, SMN2 splice up)
O=C(N/N=C/c1cccc(Oc2ccccc2)c1)c1ccc(O)cc1O	FLuc modulator 17µM (no result: Luc counter, SMN2 splice up)
COc1ccc(CN=C(C)c2c(C(F)(F)F)[nH]n(-c3nc4ccccc4s3)c2=O)cc1	NPC1 promoter act inconclusive, FLuc modulator 6.7µM, Rab9 prom act 4µM, ELG1 genotox 15µM
Cc1nnc(SCC(=O)Nc2sccc2C(N)=O)s1	none (no result: Luc counter, SMN2 splice up)
O=C(NNC1CC(=O)N(c2ccccc2)C1=O)c1ccc(COc2ccccc2Cl)o1 (stereo not given)	FLuc modulator 16.9µM
COc1cc(NC(=O)c2ccccc2Cl)ccc1NC(=O)c1cccs1	NPC1 promoter act inconclusive, FLuc modulator 13.5µM, SMN2 splice up 22.4µM, Rab9 prom act 2.82µM, ELG1 genotox inconclusive
CCc1ccc(CNCc2c(C(=O)O)c(C)n(Cc3c(F)cccc3Cl)c2C)cc1	none (no result: NPC1 promoter act, Luc counter, Rab9 prom act, ELG1 genotox)
O=S(=O)(Nc1ccccn1)c1cnc(Cl)c(Br)c1	none
CCOc1ccc(NC(=O)CSc2ccc3ccccc3n2)cc1	none (no result: NPC1 promoter act, Luc counter, Rab9 prom act, ELG1 genotox)
O=C(c1cccc(F)c1)N1CCC2(CCCN(Cc3ccccc3)C2)CC1	none (no result: NPC1 promoter act, FLuc modulator, Rab9 prom act, ELG1 genotox)
CC12CCC(C(=O)N(NC(=O)c3ccccc3Cl)C1=O)C2(C)C (stereo not given)	none
CCOC(=O)c1cccc(NC(=O)c2sc3nc[nH]c(=O)c3c2C)c1	FLuc modulator 15.1µM (no result: NPC1 promoter act, Luc counter, SMN2 splice up, Rab9 prom act, ELG1 genotox)
Clc1ccc(C2=NN(c3ccccc3)C(c3ccco3)C2)cc1 (stereo not given)	FLuc modulator inconclusive (no result: Luc counter, SMN2 splice up)
CC(=O)c1ccc(OCCCC(=O)Nc2cccc(S(=O)(=O)N3CCCCC3)c2)cc1	none (no result: Luc counter, SMN2 splice up)
Cc1cccc(NCc2ccc(N(C)C)cc2)n1	NPC1 promoter act inconclusive, FLuc modulator 10.7µM, Rab9 prom act inconclusive, ELG1 genotox 18.3µM (no result: Luc counter, SMN2 splice up)
Cc1ccc(-c2cc(-c3ccc(F)cc3)n[nH]2)c(O)c1	NPC1 promoter act inconclusive, FLuc modulator 4.3µM, Rab9 prom act 4µM, ELG1 genotox inconclusive (no result: Luc counter, SMN2 splice up)
Oc1ccc(/C=N/N=C(c2ccccc2)c2ccccc2)c(O)c1O	FLuc modulator inconclusive
CCCCCc1ccc(-c2nnc(N)s2)cc1	FLuc modulator 21µM, Rab9 prom act inconclusive, ELG1 genotox inconclusive (no result: SMN2 splice up)
C=CCc1ccccc1OCCn1nnc2ccccc21	none (no result: Luc counter, SMN2 splice up)
CCCS(=O)(=O)c1nc(S(=O)(=O)c2ccc(C)cc2)c(NCCCN2CCCC2=O)s1	none (no result: Luc counter, SMN2 splice up)
Cc1c(-c2ccc(Br)cc2)nc2ccccn12	NPC1 promoter act 3.16µM, FLuc modulator 2.39µM, Rab9 prom act 2.51µM, ELG1 genotox inconclusive (no result: Luc counter, SMN2 splice up)
CCSc1ccccc1C(=O)Nc1ccc(S(=O)(=O)NC(C)=O)cc1	none (no result: SMN2 splice up)

Assay outcomes (PubChem)
